Source: PubChem
This excerpt belongs to a sample that is enriched for hits.
KDM5B inh – blocks human KDM5B histone demethylase activity; Q9UGL1; KDM5B demethylase, FDH-coupled NADH fluorescence (FDH is formaldehyde dehydrogenase); Potency, µM (titrated, usually from 57.7 µM), most hits filed as inhibitors; actives 2.6% (n = 220,000); active means well fitted inhibition curve with a large enough effect; further: 0% is about no effect; nearly all actives have a fitted effect of over 70% in size
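Measured: NADH fluorescence change, 30 min, RT. System: KDM5BΔAP 200 nM final, H3K4me3 peptide, α-KG, Fe(II), ascorbate, NAD⁺ plus FDH, pH 7.5 HEPES. Compounds: titrated, 10 min pre-incubation with enzyme.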
* hit, by the source's call; i = inactive. Potency means the concentration at half of the fitted maximal effect.

SMILES	KDM5B inh
COc1cccc(-c2nnnn2[C@H]2CO[C@H]3[C@@H]2OC[C@@H]3NC(=O)c2ccc(N(C)C)cc2)c1	i
Cc1ccccc1NC(=O)Cn1c(=O)n(-c2ccccc2)c(=O)c2c1cc(C)n2C	i
O=C(Cn1cccc1-c1nc(-c2ccccc2)no1)NCCc1ccc(Cl)cc1	i
O=C1CSc2ccc(C(=O)NNC(=O)c3ccc(COc4ccccc4)o3)cc2N1	i
Cc1ccccc1-c1nnn(Cc2cc(=O)oc3c(C)c(C)ccc23)n1	i
O=C(Cn1ccc2c(Br)cccc21)NC1CC1	i
COc1cc(F)ccc1-c1cc(-c2c(C)noc2C)cc2c1C(=O)N(C)C2	32µM*
CCCn1cc(CNC(=O)c2ccc3c(c2)n(CC)c(=O)c2ccnn23)c(C)n1	22µM*
COC(=O)[C@@H]1Cc2c([nH]c3ccccc23)[C@H]2C[C@H](NCCNC(C)=O)C[C@@H](c3ccc(C(F)(F)F)cc3)N21	10µM*
O=C(Cn1c(SCC(=O)Nc2ccc(F)cc2)nc2ccccc21)NCc1ccc(Cl)cc1	i
CN1CCC2(C1)CN(Cc1ccccc1)c1ccc(C(=O)NC3CCC(O)CC3)cc12 (configuration not stated)	40µM*
CCOc1ccc(-c2nc(CSCC(=O)N3CCC(N4CCCCC4)CC3)c(C)o2)cc1	i
COc1cccc(-c2ccc(=O)n(CC(=O)Nc3cc(Cl)c(OC)cc3OC)n2)c1	i
O=C(O)COCC(=O)N[C@H]1CCN2C(=O)c3cc(-c4ccccc4)ccc3NC(=O)[C@H]12	i
CN(CCc1ccncc1)C(=O)c1cc(C2CC2)nc2ccccc12	i
CC1(C(=O)NCC2CC2)CCCc2cnc(NCc3ccccc3)nc21 (configuration not stated)	35µM*
O=C(CCC1CCCN(S(=O)(=O)c2ccccc2)C1)NCc1ccc(Cl)cc1 (configuration not stated)	i
O=C(c1ccc(C(F)(F)F)cc1)N1CCc2nc(-c3ccc(Cl)cc3)nc(-c3ccccc3)c2C1	i
CNC(=O)NC(=O)CCN1CCOC(c2cccc(Br)c2)C1 (configuration not stated)	i
Cn1ccc2c(C(=O)NCc3cnccn3)nc(-c3cccc(N4CCOCC4)c3)cc21	i
O=C(NC1CC1)c1cc(C2CC2)nc2c1c(C1CCCN1)nn2-c1ccccc1 (configuration not stated)	i
COCCC1(C(=O)O)CCN(c2ccnc3c(C(F)(F)F)cccc23)CC1	i
CCOc1ccccc1NC(=O)NC1CCN(c2nc(C)cc(C)n2)CC1	i
Cc1nn(-c2ccc(C(F)(F)F)cc2)c(C)c1[C@@H]1C=C[C@@H](NC(=O)c2ccc(N(C)C)cc2)C1	32µM*
O=C(N1CCC(c2n[nH]c(=O)n2Cc2ccc(F)cc2)CC1)C1(c2ccccc2)CC1	i
SMILES	KDM5B inh
COC(=O)CNC(=O)c1cc(-c2cnccc2Cl)c2cccn2n1	i
CC(Oc1ccccc1)C(=O)NCc1nnc2ccc(-c3ccccc3)nn12 (configuration not stated)	i
COc1cccc([S+](=O)([O-])N2CCC3(C2)NC(=O)c2ccccc2O3)c1 (configuration not stated)	i
Cn1c(SCc2nc(N)nc(Nc3ccccc3)n2)nnc1C1CC1	i
Cc1ccc(-c2nccc3c(=O)cc(N4CCN(C)CC4)oc23)cc1	40µM*
COc1cc(C)c2c(c1C)C[C@H](C(C)C(=O)NC(C)(C)C)CC2 (some centres not stated)	i
COc1ccc(CC(=O)NCc2nnc3ccccn23)c(OC)c1	i
COc1cccc(CNC(=O)CC2CCN(C(=O)c3[nH]c(C)cc3C)CC2)c1	i
O=C(Cn1cccc1-c1nc(-c2ccc3c(c2)OCO3)no1)N1CCCc2ccccc21	32µM*
CCn1cc(C(=O)N[C@@H]2CN(Cc3ccccc3)C[C@H]2CN(C)C)cn1	i
CCCn1nc(C(=O)NCC2CCCN2CC)c2ccccc2c1=O (configuration not stated)	i
c1cc(Cn2ccc3c(N4CCOCC4)nc(-c4cncnc4)cc32)ccn1	i
Cc1ccc(N2CC(c3noc(-c4ccncc4)n3)CC2=O)cc1 (configuration not stated)	i
Cc1ccnc(C(NC(=O)CCc2cc3n(n2)CCCNC3)C2CC2)c1 (configuration not stated)	28µM*
COc1ccc(-c2noc([C@@H]3CCCN3C(=O)CCc3ccccc3)n2)cc1OC	28µM*
COC(F)(C(=O)Nc1ccccc1C(C)C)C(F)(F)F (configuration not stated)	i
O=C(c1ccoc1)N1CCCN(C2CCC3(CCNCC3)CC2)CC1	i
Cc1ccc(N(C)S(=O)(=O)c2c(-c3cccc(F)c3)csc2C(=O)NCc2cccnc2)cc1	i
Cc1noc(C)c1CNC(=O)CC(C)(C)C	i
Cc1ccc(O)c(CN2CC[C@@H](c3ccc(F)cc3)[C@H](O)C2)c1	i
O=C(O)CCC1CCCN(S(=O)(=O)c2ccccc2)C1 (configuration not stated)	i
CCCc1noc(-c2cccn3c(CNC(=O)Cc4ccc(Cl)cc4)nnc23)n1	25µM*
Cc1ccc(S(=O)(=O)NC[C@H]2OC[C@@H](NCc3ccncc3)[C@@H]2O)cc1	i
CCOc1ccc(NC(=O)Cn2c(-c3ccc(F)cc3)nc(C)c(CCO)c2=O)cc1	i
CCCS(=O)(=O)c1nc(S(=O)(=O)c2ccc(C)cc2)c(NCC)s1	i
SMILES	KDM5B inh
CC1CCN(CCc2nc3c([nH]2)CC(C)(C)CNC3=O)CC1	i
CCCc1noc(-c2nc(-c3ccc4c(c3)OCO4)no2)n1	25µM*
O=C(NCC(=O)N1CCN(c2ccc(F)cc2)CC1)NCc1ccc(F)cc1	i
COCC(c1ccccn1)N(C)C(=O)c1cc(S(N)(=O)=O)ccc1F (configuration not stated)	i
CC(=O)NCc1ccc(-c2csc(Nc3cc(C)ccc3C)n2)o1	i
O=C1CCC/C(=N/NC(=O)c2ccc(CSc3ccc(Cl)cc3)cc2)C1	i
COc1ccccc1-c1nc(N2CCOCC2)cc2c1CN(Cc1cnn(C)c1)C2=O	35µM*
CN(Cc1nc(-c2cccc(Cl)c2)no1)C1CCOCC1	i
CCCn1c(=O)c2ccc(C(=O)NCC(C)C)cc2n2c(SCc3ccc(F)cc3)nnc12	i
CC(Cc1nc2ccccc2s1)(C(=O)O)c1ccccc1 (configuration not stated)	i
Cc1cn2nc(C(=O)NCc3ccccc3C(F)(F)F)cc2c(N2CCCC2)n1	14µM*
COCCn1c(C(=O)NCc2ccccc2)nc2ccccc2c1=O	i
CCc1cccc(OCCOC(=O)c2cc(C)nc3ccccc23)c1	i
O=C(NCCc1ccc(Cl)cc1)c1nc(-c2cccc(F)c2)n2c1CCCCC2	i
O=[S+]1([O-])NCC2(CCCN(Cc3cccc(C(F)(F)F)c3)C2)Oc2ncccc21 (configuration not stated)	i
COC[C@H]1NC(=O)CC[C@H]1C(=O)NCCc1ccccc1	i
Cc1noc(C)c1-c1cc2c(cc(C)n2C)c(NC2CCN(C)CC2)n1	i
CC(=O)c1ccc(NC(=O)N(C)CCc2noc(-c3ccc(C(=O)N4CCCCC4)cc3)n2)cc1	i
Cc1cc2nc3n(c(=O)c2n1CC(=O)Nc1ccccc1C(C)C)CCCCC3	i
CC1(COc2cccnc2)COc2ccc(C(=O)NCc3cccs3)cc2N1 (configuration not stated)	35µM*
